Test results: PubChem BioAssay (NCI)
Where “and” joins values, the source holds several entries; their conditions need not be identical. Equal values may be shown once. Compounds without any hit were thinned out: in the full panel of roughly 83,000, 20% have a hit.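 Treatment: one concentration, 48 hours, 96-well format. Scoring: percent growth, with anything below 10 considered active.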 Calls of active or inactive are those of the source.

Legend:
Test in all cases: NCI-60 one-dose screen, 48 h (100 = growth as untreated, 0 = no growth, -100 = all killed)
[1] = tested on: SK-MEL-2 melanoma; settings: 10 µM unless noted
[2] = tested on: EKVX NSCLC; settings: 10 µM
[3] = tested on: SN12C renal; settings: 10 µM unless noted
[4] = tested on: UO-31 renal; settings: 10 µM unless noted
[5] = tested on: TK-10 renal
[6] = tested on: ACHN renal; settings: 10 µM unless noted
[7] = tested on: CAKI-1 renal; settings: 10 µM unless noted
[8] = tested on: A498 renal; settings: 10 µM unless noted
[9] = tested on: CCRF-CEM leukemia; settings: 10 µM
[10] = tested on: MOLT-4 leukemia; settings: 10 µM unless noted

Measured: growth

NN1CCOC(c2ccccc2)C1 (stereo not drawn)
inactive: [1] 110% | [2] 115% | [3] 102% | [4] 71.4% | [5]; 10 µM unless noted 122% | [6] 99.1% | [7] 109% | [8] 107% | [9] 99.3% | [10] 76.1%

Nc1cc(N)c(N)cc1N
inactive: [2] 57.5% | [5]; 10 µM unless noted 101% | [7] 82.5% | [8] 99.8% | [9] 89.6% | [10] 83.2%
active: [1] -62.5% | [3] -69.7% | [4] -0.0578% | [6] 8.63%

CCCCOC(=O)/C=C\C(=O)NC(N)=O
active: [7] -58%
inactive: [1] 111% | [2] 95% | [3] 87.2% | [4] 31% | [5]; 10 µM unless noted 119% | [6] 61.3% | [8] 106% | [10] 65.4%

CC(C)NC(=O)N/C=C(\C#N)C(N)=O
inactive: [1] 101% | [2] 97.2% | [3] 99.1% | [4] 87.8% | [5]; 10 µM unless noted 99.7% | [6] 94.8% | [7] 81.5% | [8] 112% | [10] 106%

NC(Cc1c[nH]c2ccccc12)C(=O)O (stereo not drawn)
3.12% (active) and 100% (inactive): [10]
inactive: [1] 110% | [2] 93.1% and 101% | [3] 101% | [4] 91.9% and 72.6% | [5]; 10 µM unless noted 103% and 98.8% | [6] 99.8% and 100% | [7] 85% | [8] 109% and 106% | [9] 105% and 102%

c1ccc2c(c1)OC1OC2Oc2ccccc21
inactive: [1] 87.7% | [2] 105% | [3] 98.9% | [4] 90.1% | [5]; 10 µM unless noted 97.6% | [6] 101% | [7] 113% | [8] 117% | [9] 97.6% | [10] 95.4%

CC1CCC2(C(=O)O)CCC3(C)C(=CCC4C5(C)CCC(O)C(C)(C)C5CCC43C)C2C1C (stereo not drawn)
-22.1% (active) and 35.8% (inactive): [9]
inactive: [1] 82.5% and 86.8% | [2] 74% and 70.8% | [3] 79.3% and 99.7% | [5]; 10 µM 90.6% and 88.5% | [6] 57.7% and 76.2% | [7] 40.4% and 90.8% | [8] 103%
active: [5]; 100 µM -77.6% and -96.8%
-11.8% (active) and 84.5% (inactive): [10]
5.91% (active) and 55.4% (inactive): [4]

CCCCOc1ccc(Nc2cc(Cl)ccc2C(=O)O)cn1
6.77% (active) and 86.2% (inactive): [4]
inactive: [1] 79.3% and 112% | [2] 101% and 98.6% | [3] 94.2% and 104% | [5]; 10 µM unless noted 112% and 121% | [6] 106% and 89.9% | [7] 97.7% and 94.4% | [8] 102% | [9] 82.3% and 95% | [10] 94.6% and 108%

CC(=O)Nc1ccc(S(N)(=O)=O)cc1
inactive: [1] 109% and 110% | [2] 102% | [3] 97.5% and 102% | [4] 95.8% and 84.3% | [5]; 10 µM unless noted 101% | [6] 103% and 93.3% | [7] 108% and 93.2% | [8] 85.8% and 101% | [9] 93.2% and 100% | [10] 103% and 98.8%

CCN(CCNS(C)(=O)=O)c1ccc(N)c(C)c1
inactive: [1] 21.6% | [2] 88.9% | [3] 88.1% and 93.5% | [4] 42.2% | [5]; 10 µM unless noted 55.8% and 17.7% | [6] 27.9% and 76.2% | [7] 39.4% and 73.2% | [8] 104% and 94.2% | [10] 66.3% and 96.3%

O=C1c2c(O)ccc(O)c2C(=O)c2c(NCCNCCO)ccc(NCCNCCO)c21
active: [1] -87.6% and -70.5% | [2] -17.7% and -29.5% | [3] -45.7% and -49.7% | [4] -63.5% and -53.9% | [5]; 10 µM unless noted -35% and -7% | [6] -52.9% and -45.2% | [7] -17.2% and -31% | [8] -80.1% | [10] 2.98% and -18.1%

O=C1OC(C(O)C(O)CO)C(O)=C1O (stereo not drawn)
inactive: [1] 92.9% and 101% | [2] 110% and 99.5% | [3] 107% and 101% | [4] 104% and 94.2% | [5]; 10 µM unless noted 124% and 100% | [6] 105% and 103% | [7] 104% and 102% | [8] 129% and 116% | [10] 121% and 105%

Nc1ccc2c(O)cc(S(=O)(=O)O)cc2c1
inactive: [1] 108% and 92.1% | [2] 102% and 110% | [3] 95.4% and 86.9% | [4] 69.5% and 63.5% | [5]; 10 µM unless noted 94.4% and 143% | [6] 95.8% and 92.8% | [7] 87.1% | [8] 102% and 100% | [10] 87.3% and 92.5%

O=C1C=C(Nc2ccccc2)c2ccccc2C1=O
inactive: [1] 101% | [2] 99.8% | [3] 20.9% and 93.6% | [4] 65.1% and 79.9% | [5]; 10 µM unless noted 149% and 136% | [6] 30.1% and 92.8% | [7] 55.9% and 98.1% | [8] 87% and 113% | [10] 72.7% and 87%

CN(C)c1ccc(/C=C\C(=O)c2ccccc2)cc1
inactive: [1] 93.3% and 91.9% and 72.1% | [2] 105% | [3] 95.6% and 98.8% and 95% | [4] 74.5% and 69.4% and 63.9% | [5]; 10 µM unless noted 76.6% and 79% and 70.5% | [6] 99.4% and 101% | [7] 86.9% and 93.8% | [8] 91.8% and 71.8% and 102% | [9] 70.4% and 65% and 74% | [10] 74.5% and 85.3% and 72.2%

CC[C@H](CC[C@@H](C)[C@H]1CC[C@H]2[C@@H]3CC=C4C[C@@H](O)CC[C@]4(C)[C@H]3CC[C@]12C)C(C)C
inactive: [1] 100% and 117% | [2] 102% and 107% | [3] 94.7% and 105% | [4] 92.7% and 96.2% | [5]; 10 µM unless noted 91.7% and 107% | [6] 94.4% and 103% | [7] 93.2% and 90% | [8] 103% and 105% | [9] 91.1% and 97.8% | [10] 108% and 103%

C/C(=C\c1ccccc1)c1ccccn1
inactive: [1] 128% | [2] 98.7% | [3] 95.8% | [4] 98.9% | [5]; 10 µM unless noted 162% | [6] 105% | [7] 102% | [8] 111% | [9] 94.5% | [10] 73.3%

CC1CCC(C(C)C)C(NNC(N)=O)C1 (stereo not drawn)
inactive: [1] 107% | [2] 101% | [3] 101% | [4] 86.6% | [5]; 10 µM unless noted 105% | [6] 110% | [7] 98.9% | [8] 102% | [9] 106% | [10] 113%

N#CC(C#N)N=Nc1ccc(Cl)cc1
active: [7] 4.49%
inactive: [1] 77.3% | [2] 77% | [3] 33.5% | [4] 10.6% | [5]; 10 µM unless noted 42.9% | [6] 26.9% | [8] 86% | [10] 37.6%
